From PubChem BioAssay (NCI)
Compounds without any hit were thinned out: in the full panel of roughly 83,000, 20% have a hit.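 Plates (96-well) were seeded with cells, treated with compound at one concentration, and incubated for 48 hours before percent growth was determined.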 Unmarked numbers belong to inactive results. Calls of active or inactive are those of the source. How the source made its calls: active means growth percent below 10; inactive means the rest.

Columns and labels:
Assay in all cases: NCI-60 one-dose screen, 48 h (100 = growth as untreated, 0 = no growth, -100 = all killed)
Details in all cases: 10 µM unless noted
RPMI-8226 leukemia = test system: RPMI-8226 leukemia
OVCAR-8 ovarian = test system: OVCAR-8 ovarian
OVCAR-5 ovarian = test system: OVCAR-5 ovarian
OVCAR-4 ovarian = test system: OVCAR-4 ovarian
SK-OV-3 ovarian = test system: SK-OV-3 ovarian
IGROV1 ovarian = test system: IGROV1 ovarian
OVCAR-3 ovarian = test system: OVCAR-3 ovarian
HS 578T breast = test system: HS 578T breast
NCI/ADR-RES ovarian = test system: NCI/ADR-RES ovarian
SR leukemia = test system: SR leukemia

COc1ccc(-c2nc3ccc(-c4nc5ccc(N6CCN(c7ccccc7)CC6)cc5[nH]4)cc3[nH]2)cc1OC
growth (RPMI-8226 leukemia): -23% (active)
growth (OVCAR-8 ovarian): -4.55% (active)
growth (OVCAR-5 ovarian): -44.1% (active)
growth (OVCAR-4 ovarian): -49.9% (active)
growth (SK-OV-3 ovarian): 107%
growth (IGROV1 ovarian): 16.2%
growth (OVCAR-3 ovarian): -68.3% (active)
growth (HS 578T breast): -0.217% (active)
growth (NCI/ADR-RES ovarian): 67.3%

CN(C)[C@@H]1C(=O)C(C(=O)NCc2nc3[nH]cnc(=S)c3[nH]2)=C(O)[C@@]2(O)C(=O)C3=C(O)c4c(O)cccc4[C@@](C)(O)[C@H]3C[C@@H]12
growth (SR leukemia): 12.5%
growth (OVCAR-5 ovarian): 36.3%
growth (OVCAR-4 ovarian): 39.8%
growth (SK-OV-3 ovarian): 19.9%
growth (IGROV1 ovarian): 12.5%
growth (OVCAR-3 ovarian): 38.7%
growth (HS 578T breast): 73.5%
growth (NCI/ADR-RES ovarian): 30.5%

O=C(Cn1cccc(Nc2ccccc2)c1=O)Nc1ccccc1
growth (RPMI-8226 leukemia): 100%
growth (OVCAR-8 ovarian): 102%
growth (OVCAR-5 ovarian): 90.1%
growth (OVCAR-4 ovarian): 102%
growth (SK-OV-3 ovarian): 104%
growth (IGROV1 ovarian): 119%
growth (OVCAR-3 ovarian): 115%
growth (HS 578T breast): 102%

Cc1cc(C)nc(SC2=C(Nc3ccc(C)c(Cl)c3)C(=O)N(Cc3ccccc3)C2=O)n1
growth (RPMI-8226 leukemia): 7.62% [30 µM] (active)
growth (OVCAR-8 ovarian): 45.3% [30 µM]
growth (OVCAR-5 ovarian): 103% [30 µM]
growth (OVCAR-4 ovarian): 58.2% [30 µM]
growth (SK-OV-3 ovarian): 99% [30 µM]
growth (IGROV1 ovarian): 45.1% [30 µM]
growth (OVCAR-3 ovarian): 69% [30 µM]
growth (HS 578T breast): 72.1% [30 µM]

c1ccc(-c2c(-c3ccccc3)[n+](Cc3ccc4ccccc4c3)c(-c3ccc(-c4nc5ccccc5s4)cc3)n2Cc2ccc3ccccc3c2)cc1
growth (RPMI-8226 leukemia): -40.5% (active)
growth (OVCAR-8 ovarian): -85.4% (active)
growth (OVCAR-5 ovarian): -93% (active)
growth (OVCAR-4 ovarian): -62.9% (active)
growth (SK-OV-3 ovarian): -97.4% (active)
growth (IGROV1 ovarian): -84.8% (active)
growth (OVCAR-3 ovarian): -89.4% (active)
growth (HS 578T breast): -45.3% (active)

N#CCCN=Nc1c(O)[nH]c2ccc([N+](=O)[O-])cc12
growth (RPMI-8226 leukemia): 105%
growth (OVCAR-8 ovarian): 102%
growth (OVCAR-5 ovarian): 97%
growth (OVCAR-4 ovarian): 105%
growth (SK-OV-3 ovarian): 86%
growth (IGROV1 ovarian): 99.6%
growth (OVCAR-3 ovarian): 103%
growth (HS 578T breast): 103%
growth (NCI/ADR-RES ovarian): 104%

Nc1n[nH]c2ccc([C@@H]3Nc4ccc5cn[nH]c5c4[C@H]4C5CCC(C5)[C@@H]34)cc12 (stereo partly specified)
growth (RPMI-8226 leukemia): 40.3%
growth (OVCAR-8 ovarian): 35.5%
growth (OVCAR-5 ovarian): 40.3%
growth (OVCAR-4 ovarian): 35.2%
growth (SK-OV-3 ovarian): 37.7%
growth (IGROV1 ovarian): 22.1%
growth (OVCAR-3 ovarian): -5.18% (active)
growth (HS 578T breast): 21.2%
growth (NCI/ADR-RES ovarian): 20.7%

C(=C\c1nccc2c1[nH]c1ccccc12)/c1ccccc1
growth (SR leukemia): 82.7%
growth (OVCAR-5 ovarian): 62.9%
growth (OVCAR-4 ovarian): 14.9%
growth (SK-OV-3 ovarian): 24.7%
growth (IGROV1 ovarian): -15.9% (active)
growth (OVCAR-3 ovarian): -13.3% (active)
growth (HS 578T breast): 29.2%

COc1ccc2cc(-c3nn(-c4ccc(C(=O)O)cc4)cc3CO)ccc2c1
growth (RPMI-8226 leukemia): 95.1%
growth (OVCAR-8 ovarian): 101%
growth (OVCAR-5 ovarian): 100%
growth (OVCAR-4 ovarian): 106%
growth (SK-OV-3 ovarian): 107%
growth (IGROV1 ovarian): 99.2%
growth (OVCAR-3 ovarian): 93.5%
growth (HS 578T breast): 97.3%

COc1ccc(SC2c3ccc(C)cc3Oc3nc(N)c(C#N)c(N)c32)cc1 (stereo unspecified)
growth (RPMI-8226 leukemia): -34.2% (active)
growth (OVCAR-8 ovarian): -89.1% (active)
growth (OVCAR-5 ovarian): 5.64% (active)
growth (OVCAR-4 ovarian): -93.5% (active)
growth (SK-OV-3 ovarian): 44.9%
growth (IGROV1 ovarian): -82.8% (active)
growth (OVCAR-3 ovarian): -93.7% (active)
growth (HS 578T breast): 3.13% (active)
growth (NCI/ADR-RES ovarian): 1.24% (active)

N#Cc1c(-c2ccc(Cl)cc2)nc(N=Nc2c(O)[nH]c3ccc(Cl)cc23)nc1N1CCOCC1
growth (RPMI-8226 leukemia): 119%
growth (OVCAR-8 ovarian): 100%
growth (OVCAR-5 ovarian): 98.9%
growth (OVCAR-4 ovarian): 99.8%
growth (SK-OV-3 ovarian): 96.1%
growth (IGROV1 ovarian): 92.5%
growth (OVCAR-3 ovarian): 115%
growth (HS 578T breast): 94%

Cc1cc(N[C@@H]2CCC[C@H](Nc3ccnc4cc(Cl)ccc34)C2)nc(N2CCCCCC2)n1
growth (RPMI-8226 leukemia): -52.2% (active)
growth (OVCAR-8 ovarian): -43% (active)
growth (OVCAR-5 ovarian): -15.8% (active)
growth (OVCAR-4 ovarian): -5.16% (active)
growth (SK-OV-3 ovarian): -51.9% (active)
growth (IGROV1 ovarian): -45.5% (active)
growth (OVCAR-3 ovarian): -58.8% (active)
growth (HS 578T breast): -46.8% (active)
growth (NCI/ADR-RES ovarian): -39.8% (active)

COc1ccc(-c2nc3ccc(-c4nc5ccc(N6CCN(c7ccc(F)cc7)CC6)cc5[nH]4)cc3[nH]2)cc1OC
growth (RPMI-8226 leukemia): 4.42% (active)
growth (OVCAR-8 ovarian): 62.6%
growth (OVCAR-5 ovarian): 96.1%
growth (OVCAR-4 ovarian): 80.5%
growth (SK-OV-3 ovarian): 80.6%
growth (IGROV1 ovarian): 72.8%
growth (OVCAR-3 ovarian): 90.4%
growth (HS 578T breast): 74.8%
growth (NCI/ADR-RES ovarian): 81.3%

COC(=O)[C@]12CCC(C)(C)C[C@H]1[C@H]1C(=O)C[C@@H]3[C@@]4(C)c5c([nH]c6ccccc6c5=O)C(C)(C)[C@@H]4CC[C@@]3(C)[C@]1(C)CC2
growth (RPMI-8226 leukemia): 34.9%
growth (OVCAR-8 ovarian): 59.2%
growth (OVCAR-5 ovarian): 80.7%
growth (OVCAR-4 ovarian): 49%
growth (SK-OV-3 ovarian): 86.4%
growth (IGROV1 ovarian): 94.5%
growth (OVCAR-3 ovarian): 63.2%
growth (HS 578T breast): 87.1%
growth (NCI/ADR-RES ovarian): 49.6%

CSc1nc(NCc2ccccc2)c(C#N)c(-c2cccc([N+](=O)[O-])c2)n1
growth (RPMI-8226 leukemia): 100%
growth (OVCAR-8 ovarian): 95%
growth (OVCAR-5 ovarian): 90.7%
growth (OVCAR-4 ovarian): 88.5%
growth (SK-OV-3 ovarian): 97.1%
growth (IGROV1 ovarian): 99.9%
growth (OVCAR-3 ovarian): 111%
growth (HS 578T breast): 92%

O=C1c2ccccc2OC=C(c2ccccc2)N1CCCCNc1ccc(S(=O)(=O)Nc2ncccn2)cc1
growth (RPMI-8226 leukemia): 83.2%
growth (OVCAR-8 ovarian): 92.2%
growth (OVCAR-5 ovarian): 105%
growth (OVCAR-4 ovarian): 106%
growth (SK-OV-3 ovarian): 96.6%
growth (IGROV1 ovarian): 104%
growth (OVCAR-3 ovarian): 104%
growth (HS 578T breast): 92.8%
growth (NCI/ADR-RES ovarian): 98.6%

COc1ccc(/C=C(\C#N)C(=O)Nc2cccc(Nc3nc(SC)nc(-c4cccc([N+](=O)[O-])c4)c3C#N)c2)cc1OC
growth (RPMI-8226 leukemia): 83.8%
growth (OVCAR-8 ovarian): 102%
growth (OVCAR-5 ovarian): 96.6%
growth (OVCAR-4 ovarian): 91.1%
growth (SK-OV-3 ovarian): 99%
growth (IGROV1 ovarian): 74.7%
growth (OVCAR-3 ovarian): 112%
growth (HS 578T breast): 104%
growth (NCI/ADR-RES ovarian): 104%

Cc1c(/C=C/[N+](=O)[O-])ccc2c1[nH]c1ccccc12
growth (RPMI-8226 leukemia): -15% (active)
growth (OVCAR-8 ovarian): 94.1%
growth (OVCAR-5 ovarian): 106%
growth (OVCAR-4 ovarian): 116%
growth (SK-OV-3 ovarian): 114%
growth (IGROV1 ovarian): 101%
growth (OVCAR-3 ovarian): 123%
growth (HS 578T breast): 104%
growth (NCI/ADR-RES ovarian): 108%

Cc1nc2ccccc2n1C(=O)C[C@@H]1NC(=S)NC1=O
growth (RPMI-8226 leukemia): 111%
growth (OVCAR-8 ovarian): 93.6%
growth (OVCAR-5 ovarian): 85.6%
growth (OVCAR-4 ovarian): 101%
growth (SK-OV-3 ovarian): 100%
growth (IGROV1 ovarian): 94.8%
growth (OVCAR-3 ovarian): 108%
growth (HS 578T breast): 104%
growth (NCI/ADR-RES ovarian): 101%

Oc1ccc(N=Cc2ccccc2O)cc1
growth (SR leukemia): 83.7%
growth (OVCAR-8 ovarian): 83.6%
growth (OVCAR-5 ovarian): 87.3%
growth (OVCAR-4 ovarian): 89.3%
growth (SK-OV-3 ovarian): 98.5%
growth (OVCAR-3 ovarian): 90.6%
growth (HS 578T breast): 112%
growth (NCI/ADR-RES ovarian): 98.2%

C=C1c2nc3ccccc3n2C=C(c2ccc(Cl)cc2)N1Cc1ccc(OC)cc1
growth (RPMI-8226 leukemia): 30.9%
growth (OVCAR-8 ovarian): 91.1%
growth (OVCAR-5 ovarian): 72.1%
growth (OVCAR-4 ovarian): 71.6%
growth (SK-OV-3 ovarian): 85.8%
growth (IGROV1 ovarian): 55.2%
growth (OVCAR-3 ovarian): 85.4%
growth (HS 578T breast): 104%

O=C1CC(=NCC(=O)n2c(-c3ccccc3)nc3ccccc32)NN1
growth (RPMI-8226 leukemia): 104%
growth (OVCAR-8 ovarian): 102%
growth (OVCAR-5 ovarian): 99.9%
growth (OVCAR-4 ovarian): 97.5%
growth (SK-OV-3 ovarian): 84.8%
growth (IGROV1 ovarian): 77.2%
growth (OVCAR-3 ovarian): 103%
growth (HS 578T breast): 103%
growth (NCI/ADR-RES ovarian): 99.5%

COc1ccc(Nc2nc(SC)nc(-c3cccc([N+](=O)[O-])c3)c2C#N)cc1
growth (RPMI-8226 leukemia): 98.4%
growth (OVCAR-8 ovarian): 39.4%
growth (OVCAR-5 ovarian): 76.5%
growth (OVCAR-4 ovarian): 2.52% (active)
growth (SK-OV-3 ovarian): 46.4%
growth (IGROV1 ovarian): 72.3%
growth (OVCAR-3 ovarian): 74.5%
growth (HS 578T breast): 42.1%
growth (NCI/ADR-RES ovarian): 57.9%

C=C(C)[C@@H]1CC[C@]2(C(=O)OC)CC[C@]3(C)[C@H](CC[C@@H]4[C@@]5(C)C/C(=C/c6ccc(OC)cc6)C(=O)C(C)(C)[C@@H]5CC[C@]43C)[C@@H]12
growth (RPMI-8226 leukemia): 54.8%
growth (OVCAR-8 ovarian): 102%
growth (OVCAR-5 ovarian): 93.4%
growth (OVCAR-4 ovarian): 85.8%
growth (SK-OV-3 ovarian): 102%
growth (IGROV1 ovarian): 100%
growth (OVCAR-3 ovarian): 86.7%
growth (HS 578T breast): 94.9%

O=C1NC(=S)N[C@H]1CC(=O)n1cnc2ccccc21
growth (RPMI-8226 leukemia): 115%
growth (OVCAR-8 ovarian): 104%
growth (OVCAR-5 ovarian): 100%
growth (OVCAR-4 ovarian): 107%
growth (SK-OV-3 ovarian): 111%
growth (IGROV1 ovarian): 96.5%
growth (OVCAR-3 ovarian): 110%
growth (HS 578T breast): 99.1%
growth (NCI/ADR-RES ovarian): 96.5%

NC(CSC(c1ccccc1)(c1ccccc1)c1ccc(Cl)cc1)C(=O)O (stereo unspecified)
growth (SR leukemia): -24.5% (active)
growth (OVCAR-8 ovarian): -15.9% (active)
growth (OVCAR-5 ovarian): 12.2%
growth (OVCAR-4 ovarian): 63.2%
growth (SK-OV-3 ovarian): 17.2%
growth (OVCAR-3 ovarian): -41.4% (active)
growth (HS 578T breast): -36.2% (active)
growth (NCI/ADR-RES ovarian): -20.5% (active)
